PubChem BioAssay (NCI)
This is part of a sample that, as a whole, favours compounds with a hit. Of some 79,000 tested, about 15% had one in any assay. Unmarked numbers belong to inactive results. Activity calls are given as the source filed them. Cut-off read from the data, not from the text of the source: active = growth inhibition above about 70%; inactive = the rest. Where a SMILES comes first, the peptide text is derived from it. The star is where a group is joined. Cbz = O=C(OCc1ccccc1)*; Boc = CC(C)(C)OC(=O)*; OSu = O=C1CCC(=O)N1O*; Bn = c1ccc(C*)cc1

Test: NCI Yeast Anticancer Drug Screen. Data for the bub3 strain (AID 167)
Conditions: S. cerevisiae bub3 mutant strain, at 50.0 µM, stronger effect = higher value
Description: Growth inhibition of yeast strains with defined genetic alterations is measured as a screen for potential anti-cancer activity. Selected strains with alterations in DNA damage repair or cell cycle control were exposed to compounds and growth inhibition was measured relative to vehicle treated controls. The strain used in this assay is bub3

Point of comparison: `CO[C@H]1C[C@H]2[C@@H]3CCC4=CC(=O)CC[C@]4(C)[C@H]3CC[C@]2(C)[C@@]1(O)C(=O)CO`, growth inhibition -11.7%. Against it:
- OCCCC1CCN(CCO)CC1 — higher, -8.7%
- C1CCC(NCSC2=NCCS2)CC1 — higher, 7.95%
- CCOC(=O)N/N=C(/OCC)c1ccccc1 — higher, 13.8%
- O=C1NCCc2c1sc1ccccc21 — higher, -1.05%
- O=CN1CCN(c2ccc3ccc(=O)[nH]c3n2)CC1 — higher, -5.05%
- COc1cc(C(=O)O)c(I)c(OC)c1OC — higher, 3.6%
- O=C(CCC/C(CC(=O)c1ccc(Cl)cc1)=N\NC(=O)c1cc2ccccc2cc1O)Nc1cccc([N+](=O)[O-])c1 — higher, 6%
- COc1ccc(OC)c(N=Cc2cccs2)c1 — higher, 16.2%
- CC(=O)N1CN2C(=O)CCC2c2cc(C)ccc21 (stereo not given) — higher, 0.95%
- CC(C)(C)c1onc2c1C(=O)c1ccccc1-2 — higher, 25.9%
- C/C(=N\NC(=O)CCCCC(=O)N/N=C(\C)c1ccc(C)cc1)c1ccc(C)cc1 — higher, -1.9%
- N#C/C(=C\c1cccc(Cl)c1)C(=O)c1ccccc1 — higher, 0.2%
- Cc1cc2c(C)nn(Cc3ccccc3)c2c(C(=O)O)c1C — higher, 9.95%
- CC12C(=O)NC(c3ccccc3)(c3ccccc31)C1C(=O)N(C(N)=O)C(=O)C12 (stereo not given) — lower, -15.2%
- Cc1ncc([N+](=O)[O-])n1CCSC(N)=O — higher, 16.8%
- CC(C)C1=C(Cc2ccccc2)C(=O)O/C1=C\c1ccc(O)c(Cl)c1 — higher, 6.05%
- O=[N+]([O-])c1ccc(N/N=C/c2ccc(CO)cc2)c([N+](=O)[O-])c1 — higher, 6.1%
- Cc1cc(C)c(Br)c(C)c1C — higher, 8.5%
- O=C1NC(=O)C(c2ccc(Cl)c(Cl)c2)N1 (stereo not given) — lower, -12.9%
- CC(C)(C)OC(=O)NC(Cc1ccc(OCc2ccccc2)cc1)C(=O)NC(CCCCNC(=O)OCc1ccccc1)C(=O)NC(CCCCNC(=O)OCc1ccccc1)C(=O)ON1C(=O)CCC1=O (stereo not given) (Boc-Tyr(Bn)-Lys(Cbz)-Lys(Cbz)-OSu; configuration not given here) — higher, 8.6%
- O=S1(=O)CC2C3CC(Oc4ccccc4)C(C3)C2C1 (stereo not given) — lower, -26.6%
- CC1c2c(ccc3c2CCC=C3)CCC1CC1=CCCc2ccc3ccccc3c21 (stereo not given) — higher, 0.1%
- CNC(=O)c1ccccc1N — higher, 1.05%
- COC12CC3C4CCC5CC(O)CCC5(C)C4CCC3(C)C1C(C)C1(CCC(C)CO1)O2 (stereo not given) — higher, 1.05%
- Cc1ccc(-c2cc(=O)c3cc(C)c(C)c(C(=O)O)c3o2)cc1N — higher, 14.2%
- CC1(C)OC2OC(CI)C3OC(C)(C)OC3C2O1 (stereo not given) — higher, 12.6%
- COC1OC(COS(=O)(=O)c2ccc(C)cc2)C(N(C)C(C)=O)C1OS(=O)(=O)c1ccc(C)cc1 (stereo not given) — higher, 2.3%
- CC1=CC(=O)C(=O)c2ccccc21 — higher, -4.4%
- CC(C)S1=C2C(=O)CC(C)(C)CC2=Nc2ccccc21 (stereo not given) — higher, 15.8%
- CC(=O)c1cc2c(cc1C)C(C)=C(C)C2(C)C — higher, 0.65%
- COc1ccc(C(CC(=O)c2ccccc2)SCCN2CCOCC2)cc1 (stereo not given) — higher, 53.5%
- O=C(/C=C/c1ccccc1)Nc1ccccc1C(F)(F)F — higher, 12.6%
- CCOC(=O)c1cnc(SC)nc1N — higher, 8.95%
- CCn1c(=O)c2c3ccc(OC(C)=O)cc3[nH]c2c2ccc(OC(C)=O)cc21 — higher, 4%
- CC(C)CCCC(C)C1CCC2C3CC=C4CC(OC(=O)c5ccncc5)CCC4(C)C3CCC12C (stereo not given) — higher, -0.4%
- CCOC(=O)Cn1cnc2sc3c(c2c1=O)CCCC3 — higher, 19.4%
- CCCCCCCCCCCCCCCCCCNC(=O)Nc1ccc(OC)cc1OC — higher, 2.8%
- CCC(C(=O)OC)C1CCCCC1 (stereo not given) — higher, -10.7%

With `COc1cc(CC2c3cccc(Oc4ccc(C)cc4)c3CCN2C)ccc1Oc1ccc(C)cc1` (stereo not given) the growth inhibition was 97.4% (active).
